The text below walks through data of paper PMC4336329 (PLoS ONE, 2015).

About 14,000 (4.5%) of roughly 310,000 compounds showed an effect of 50% or more. The effect is printed as a negative number. The sample as a whole holds a higher share of strong results than the screen did.
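Further: peak tail current of the secondary pulse compared with the same well before compound.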

Sequence of human ether-à-go-go-related gene (hERG) potassium channel (Q12809 whole entry, looked up): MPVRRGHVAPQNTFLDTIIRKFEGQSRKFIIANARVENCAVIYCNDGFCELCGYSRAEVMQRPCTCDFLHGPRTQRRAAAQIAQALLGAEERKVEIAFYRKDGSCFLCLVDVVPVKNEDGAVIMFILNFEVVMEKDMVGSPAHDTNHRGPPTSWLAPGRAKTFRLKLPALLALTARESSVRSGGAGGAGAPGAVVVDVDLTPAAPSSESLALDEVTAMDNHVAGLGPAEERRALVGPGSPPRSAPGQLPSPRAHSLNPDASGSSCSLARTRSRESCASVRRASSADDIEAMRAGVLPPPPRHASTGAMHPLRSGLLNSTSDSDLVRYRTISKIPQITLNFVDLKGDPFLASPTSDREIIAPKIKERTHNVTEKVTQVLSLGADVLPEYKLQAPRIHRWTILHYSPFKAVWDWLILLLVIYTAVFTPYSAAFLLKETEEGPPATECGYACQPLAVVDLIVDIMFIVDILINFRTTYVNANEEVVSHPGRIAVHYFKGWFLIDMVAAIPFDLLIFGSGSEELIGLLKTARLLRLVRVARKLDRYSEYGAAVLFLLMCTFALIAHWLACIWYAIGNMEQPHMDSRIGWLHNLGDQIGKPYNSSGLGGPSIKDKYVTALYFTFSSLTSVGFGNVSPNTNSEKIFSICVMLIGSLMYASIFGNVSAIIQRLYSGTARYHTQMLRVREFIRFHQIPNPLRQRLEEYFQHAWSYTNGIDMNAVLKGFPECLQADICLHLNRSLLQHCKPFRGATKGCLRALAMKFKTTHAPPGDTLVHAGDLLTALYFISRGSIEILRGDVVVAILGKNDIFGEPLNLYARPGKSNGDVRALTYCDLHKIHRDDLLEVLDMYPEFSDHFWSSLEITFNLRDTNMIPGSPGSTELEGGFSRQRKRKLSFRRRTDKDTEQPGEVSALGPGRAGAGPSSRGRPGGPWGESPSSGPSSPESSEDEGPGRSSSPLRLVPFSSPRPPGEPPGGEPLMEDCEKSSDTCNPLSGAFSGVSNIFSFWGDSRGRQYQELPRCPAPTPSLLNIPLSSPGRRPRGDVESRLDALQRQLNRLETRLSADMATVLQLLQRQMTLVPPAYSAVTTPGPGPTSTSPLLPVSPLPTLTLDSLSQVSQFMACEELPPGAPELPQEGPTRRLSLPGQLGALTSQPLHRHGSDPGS

The test concerns the target human ether-à-go-go-related gene (hERG) potassium channel (human, UniProt Q12809). Briefly: primary screen, population patch clamp on CHO cells stably expressing hERG; higher = less effect of the substance.
On to `CCOC(=O)N1CCN(Cc2nc3cc([N+](=O)[O-])ccc3n2C)CC1`, for which the “hERG current change (%, negative = inhibition) at 10uM” value was -24.5%. Under `COc1cc(/C=N/NC(=O)c2ccccn2)ccc1OC(=O)c1ccccc1Br` stands -1.22%. Under `COCC(=O)Nc1nnc(COc2ccc(Cl)cc2)s1` stands -0.556%. Under `Cc1cccc(N2CCN(Cc3nc(-c4cccc(Oc5ccccc5)c4)oc3C)CC2)n1` stands 4.13%. Take `Cc1noc(C)c1COc1cccc(C(=O)N(C)Cc2nc3ccccc3c(=O)[nH]2)c1`: the “hERG current change (%, negative = inhibition) at 10uM” value was -23.5%.

For `COc1ccc(C(C(O)C(=O)c2c[nH]c3ccccc23)N2CCN(c3ccccc3)CC2)cc1` (stereo not drawn), the “hERG current change (%, negative = inhibition) at 10uM” value came to -13.8%. Turning to `CCC(C)(C)NC(=O)C(c1ccncc1)N(Cc1ccc(C)cc1)C(=O)c1csnn1` (stereo not drawn), the “hERG current change (%, negative = inhibition) at 10uM” value is given as -14.1%.

Consider `COc1cccc(N2CCN(CC(=O)Nc3ccccc3C(=O)NCCc3ccccc3)CC2)c1`, for which the “hERG current change (%, negative = inhibition) at 10uM” value is 89.9%. Under `Cc1ccc(-c2nn3c(C)nnc3s2)cc1NC(=O)COc1ccc(Cl)cc1` stands -70.6%; under `Cc1ccc(C(=O)N2CCC(C(=O)Nc3cccc([N+](=O)[O-])c3)CC2)cc1`, -80.1%; under `COCCC(=O)N1CCCC(C(=O)c2ccccc2SC)C1` (stereo not drawn), 13.1%.

As to `COc1cc2[nH]c(=O)n(CCC(=O)NCCCN3CCN(c4ccccc4F)CC3)c(=O)c2cc1OC`, the “hERG current change (%, negative = inhibition) at 10uM” value came out at -35.4%. In the case of `CCS(=O)(=O)Nc1cccc(-c2ccc3nnc(-c4cccnc4)n3n2)c1`, the “hERG current change (%, negative = inhibition) at 10uM” value is -4.03%. Under `CN1CCc2nc(SCC(=O)Nc3ccc(Cl)cc3)c(C#N)cc2C1` stands -38.4%; under `O=C(NC(=S)NCCc1ccccc1)c1ccco1`, 10.2%; under `CCOc1ccc(CN(CCO)CCO)cc1[N+](=O)[O-].Cl`, -62.9%. Take `CCCC1(C(=O)OC)NC(c2ccc(OC)c(OC)c2)C2C(=O)N(c3ccc4c(c3)OCO4)C(=O)C21` (stereo not drawn): the “hERG current change (%, negative = inhibition) at 10uM” value was 16.7%. Under `Cc1nn(Cc2ccc(C(=O)NC3CCCCC3)o2)c(C)c1Br` stands -34.6%; under `O=C(O)C(=O)O.c1ccc(OCCOCCN2CCN(C(c3ccccc3)c3ccccc3)CC2)cc1`, -72.7%. Under `Cc1ccc2c(c1)c(N=NC(N)=S)c(O)n2Cc1ccccc1` stands -1.71%. Under `COc1ccc(Cl)cc1NC(=O)CSc1nnc(COc2ccccc2)n1C` stands -57.3%; under `CC(C)CCn1c(NCCN(C)C)nc2c1c(=O)[nH]c(=O)n2C`, -23.2%; under `Cc1cc(C(=O)N2CCCC(N3CCN(c4cccc(C(F)(F)F)c4)CC3)C2)n[nH]1` (stereo not drawn), -53.2%.

As to `CCOC(=O)c1c(C)n(-c2ccc(OC)cc2)c2ccc(O)c(CN(C)C)c12.Cl`, the “hERG current change (%, negative = inhibition) at 10uM” value is recorded as -74.2%. Under `O=[N+]([O-])c1cccc(S(=O)(=O)Nc2ccc(S(=O)(=O)NCC3CCCO3)cc2)c1` (stereo not drawn) stands -0.96%; under `Cn1ncc(Cl)c1C(=O)N/N=C/c1cccc(OC2CSC2)c1`, 8.77%; under `CCN(CC)C(=O)Cn1cc(S(=O)(=O)CC(=O)Nc2ccc3c(c2)OCCO3)c2ccccc21`, -9.47%. Under `Br.CC(C)(C)C(=O)Cn1c(NCCO)nc2ccccc21` stands 5.72%; under `Oc1ccccc1C(=S)N1CCN(C(=S)c2ccccc2O)CC1`, 18.4%. Under `Cc1ccc([N+](=O)[O-])cc1S(=O)(=O)NCCc1cn2ccccc2n1` stands -2.95%; under `c1ccc2c(c1)ncn2-c1ncnc2sc3c(c12)CCCC3`, -27.2%. As to `C/C(=N\NC(=O)c1ccc(Br)cc1)c1cccnc1`, the “hERG current change (%, negative = inhibition) at 10uM” value is recorded as 5.22%. Under `COc1ccc(-c2cc(-c3n[nH]c(=S)n3-c3ccccc3Cl)[nH]n2)cc1` stands 13.5%; under `COCCn1c(C(=O)N2CCCC2)cc2c1C[C@H]1CN(C(=O)c3ccccc3)[C@@](Cc3ccc(F)cc3)(C(=O)OC)[C@@H]21`, -39.3%. Under `O=C(O)c1cnc(-c2ccccc2)nc1Sc1ccccc1` stands 14.2%; under `Cc1c(OCC(=O)NCCCn2ccnc2)ccc2c3c(c(=O)oc12)CCCC3`, -48.2%. `CN(CC(=O)Nc1ccc(F)cc1)C(=O)COC(=O)CSc1ccc(F)cc1`: the “hERG current change (%, negative = inhibition) at 10uM” value is on record as -16%. Regarding `CCOC(=O)c1[nH]c(C)c(C(=O)OCC(=O)N2c3ccccc3CC2C)c1C` (stereo not drawn), the “hERG current change (%, negative = inhibition) at 10uM” value is listed as -0.0968%. On to `O=C(c1cc([N+](=O)[O-])cc([N+](=O)[O-])c1)N1CCN(Cc2ccc3c(c2)OCO3)CC1`, for which the “hERG current change (%, negative = inhibition) at 10uM” value was -58.2%. For `CC(C)CCN1CCN(Cc2c(F)cccc2Cl)CC1CCO` (stereo not drawn), the “hERG current change (%, negative = inhibition) at 10uM” value is listed as -21.6%. Regarding `Cc1nc(CN(C)C(=O)C2CCC(=O)N(CCc3cccc(F)c3)C2)cs1` (stereo not drawn), the “hERG current change (%, negative = inhibition) at 10uM” value is reported as -7.62%. Under `CC(C)c1ccc(N(CC(=O)N/N=C/c2ccc(OC3CSC3)cc2)S(=O)(=O)c2ccccc2)cc1` stands 12.8%. For the compound `CCC(C)NC(=O)C1CCCN(C(=O)NC2CCCCC2)C1` (stereo not drawn), the “hERG current change (%, negative = inhibition) at 10uM” value stood at 13.8%.

In the case of `O=C1C2CCCN2C(c2ccc(Cl)c(Cl)c2)N1c1ccccn1` (stereo not drawn), the “hERG current change (%, negative = inhibition) at 10uM” value is listed as -10%. As to `COCCNC(=O)c1ccc2c(c1)S(=O)(=O)c1cc(Cl)ccc1C2=O`, the “hERG current change (%, negative = inhibition) at 10uM” value turned out to be -3.38%.
